Experimental data taken from PubChem BioAssay (NCI).
About 83,000 compounds went through this panel and 20% of them were active in at least one assay; those are over-represented in the sample as a whole.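 Results are percent growth after 48 hours of single-concentration exposure. 100 means growth as in untreated cells, lower positive values show inhibition; negative values down to -100 show cell death.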 Activity calls are given as the source filed them. The calls were made as follows: active = growth percent below 10; inactive = the rest.

Legend:
Assay in all cases: NCI-60 one-dose screen, 48 h (100 = growth as untreated, 0 = no growth, -100 = all killed)
Settings in all cases: 10 µM unless noted
HCT-15 colon = tested on: HCT-15 colon
HT29 colon = tested on: HT29 colon
SNB-75 CNS = tested on: SNB-75 CNS
SNB-19 CNS = tested on: SNB-19 CNS
U251 CNS = tested on: U251 CNS
PC-3 prostate = tested on: PC-3 prostate
SK-MEL-5 melanoma = tested on: SK-MEL-5 melanoma
UACC-62 melanoma = tested on: UACC-62 melanoma
LOX IMVI melanoma = tested on: LOX IMVI melanoma
SK-MEL-28 melanoma = tested on: SK-MEL-28 melanoma
EKVX NSCLC = tested on: EKVX NSCLC
SN12C renal = tested on: SN12C renal
UO-31 renal = tested on: UO-31 renal
TK-10 renal = tested on: TK-10 renal
ACHN renal = tested on: ACHN renal
CAKI-1 renal = tested on: CAKI-1 renal
CCRF-CEM leukemia = tested on: CCRF-CEM leukemia
MOLT-4 leukemia = tested on: MOLT-4 leukemia
SK-MEL-2 melanoma = tested on: SK-MEL-2 melanoma
A498 renal = tested on: A498 renal

Measured: growth

COc1ccc(-n2c(SCc3n[nH]c(=S)o3)nc3ccc(Cl)cc3c2=O)cc1
inactive: HCT-15 colon 93.6% | HT29 colon 105% | SNB-75 CNS 95.5% | SNB-19 CNS 92.9% | U251 CNS 104% | PC-3 prostate 101% | SK-MEL-5 melanoma 93.5% | UACC-62 melanoma 92% | LOX IMVI melanoma 101% | SK-MEL-28 melanoma 95.1% | EKVX NSCLC 98.7% | SN12C renal 92% | UO-31 renal 93.7% | TK-10 renal 105% | ACHN renal 97% | CAKI-1 renal 85.5% | CCRF-CEM leukemia 98.7% | MOLT-4 leukemia 111%

NS(=O)(=O)c1ccc(Nc2nc(N/N=C/CCc3ccccc3)nc(Nc3ccccc3)n2)cc1
inactive: HCT-15 colon 105% | HT29 colon 107% | SNB-75 CNS 112% | SNB-19 CNS 104% | U251 CNS 104% | PC-3 prostate 104% | SK-MEL-5 melanoma 99.7% | UACC-62 melanoma 95.8% | LOX IMVI melanoma 95.4% | SK-MEL-28 melanoma 107% | SK-MEL-2 melanoma 105% | SN12C renal 105% | UO-31 renal 84% | TK-10 renal 105% | ACHN renal 101% | CAKI-1 renal 96.9% | A498 renal 86.4% | MOLT-4 leukemia 101%

CN1CCN(c2ccc(/C=N/Nc3nc4ccccc4c(=O)n3-c3ccccc3)cc2)CC1
inactive: HCT-15 colon 99.2% | HT29 colon 100% | SNB-75 CNS 95.5% | SNB-19 CNS 105% | U251 CNS 102% | PC-3 prostate 93.2% | SK-MEL-5 melanoma 92.4% | UACC-62 melanoma 101% | LOX IMVI melanoma 122% | SK-MEL-28 melanoma 103% | SK-MEL-2 melanoma 107% | SN12C renal 103% | UO-31 renal 95.5% | TK-10 renal 91.3% | ACHN renal 108% | A498 renal 89.8% | CCRF-CEM leukemia 105% | MOLT-4 leukemia 104%

CCOC(=O)c1c(Nc2ccccc2)nn2c(-c3ccc(Cl)cc3)ccnc12
inactive: HCT-15 colon 77.8% | HT29 colon 83.7% | SNB-75 CNS 88% | SNB-19 CNS 72.1% | U251 CNS 81.5% | PC-3 prostate 80.5% | SK-MEL-5 melanoma 80.2% | UACC-62 melanoma 82.8% | LOX IMVI melanoma 64.5% | SK-MEL-28 melanoma 87.2% | EKVX NSCLC 88.9% | SN12C renal 83.9% | UO-31 renal 64.8% | TK-10 renal 98.1% | ACHN renal 47.2% | CAKI-1 renal 56.1% | MOLT-4 leukemia 86%

CCOC(=O)c1c(Nc2ccccc2)nn2c(-c3cccs3)ccnc12
inactive: HCT-15 colon 53.8% | HT29 colon 80.3% | SNB-75 CNS 88.8% | SNB-19 CNS 98.2% | U251 CNS 88.6% | PC-3 prostate 81% | SK-MEL-5 melanoma 70.9% | UACC-62 melanoma 84.6% | LOX IMVI melanoma 73.7% | SK-MEL-28 melanoma 90.7% | EKVX NSCLC 88.8% | SN12C renal 91% | UO-31 renal 82.6% | TK-10 renal 107% | ACHN renal 88.3% | CAKI-1 renal 78.8% | CCRF-CEM leukemia 58.8% | MOLT-4 leukemia 74.5%

O=C(NNc1nc2cc(F)c(F)cc2n2cccc12)c1cnccn1
active: MOLT-4 leukemia 7.98%
inactive: HCT-15 colon 13.9% | HT29 colon 36.8% | SNB-75 CNS 54.7% | SNB-19 CNS 31.5% | U251 CNS 26.4% | PC-3 prostate 29.4% | SK-MEL-5 melanoma 29.3% | UACC-62 melanoma 22.2% | LOX IMVI melanoma 11.4% | SK-MEL-28 melanoma 36% | SK-MEL-2 melanoma 46.2% | SN12C renal 39% | UO-31 renal 23.3% | TK-10 renal 49.3% | ACHN renal 17.6% | A498 renal 43.6% | CCRF-CEM leukemia 14.4%

CN1CCN(Cc2ccc(NC(=O)c3cncc(C#Cc4cnn5cccnc45)c3)cc2C(F)(F)F)CC1
active: HCT-15 colon 4.11% | LOX IMVI melanoma -33.3% | SN12C renal 8.93% | MOLT-4 leukemia 6.57%
inactive: HT29 colon 17.5% | SNB-75 CNS 62.4% | SNB-19 CNS 29% | U251 CNS 36.2% | PC-3 prostate 30.8% | SK-MEL-5 melanoma 17.7% | UACC-62 melanoma 23.8% | SK-MEL-28 melanoma 12.1% | EKVX NSCLC 46.6% | UO-31 renal 22.3% | TK-10 renal 32.8% | ACHN renal 11.2% | CAKI-1 renal 21.6%

Cc1ccc(NC(=O)N[C@@H](Cc2cc(F)cc(F)c2)C(=O)NC2C(=O)N3C[C@H](O)C[C@H]3C(=O)N3CCCC[C@H]3C(=O)N[C@@H](CO)C(=O)N3C[C@H](C)C[C@H]3C(=O)O[C@H]2C)c(F)c1 (some centres undefined)
inactive: HCT-15 colon 106% | HT29 colon 42.8% | SNB-75 CNS 27.4% | SNB-19 CNS 27.1% | U251 CNS 29.3% | PC-3 prostate 20% | SK-MEL-5 melanoma 21.5% | UACC-62 melanoma 30.9% | LOX IMVI melanoma 28.1% | SK-MEL-28 melanoma 47.4% | EKVX NSCLC 40.7% | SN12C renal 22% | UO-31 renal 90.7% | TK-10 renal 107% | ACHN renal 107% | CAKI-1 renal 82.9% | CCRF-CEM leukemia 35.1% | MOLT-4 leukemia 54.5%

COc1cc2nc(Cl)nc(Nc3cccc(C4=Nc5c(N)nc(N)nc5NC(c5ccc6c(c5)OCO6)C4)c3)c2cc1OC (centres undefined)
inactive: HCT-15 colon 33.2% | HT29 colon 68.9% | SNB-75 CNS 82.2% | SNB-19 CNS 78.4% | PC-3 prostate 63.6% | SK-MEL-5 melanoma 72.1% | UACC-62 melanoma 94.8% | LOX IMVI melanoma 52.6% | SK-MEL-28 melanoma 106% | SK-MEL-2 melanoma 85.2% | SN12C renal 78.6% | UO-31 renal 86% | TK-10 renal 113% | ACHN renal 94% | CAKI-1 renal 82.8% | A498 renal 105% | CCRF-CEM leukemia 26.8% | MOLT-4 leukemia 27%
active: U251 CNS 8.17%

CS(=O)(=O)c1ccc(-n2cc(/C=N/O)c(-c3ccccc3)n2)cc1
inactive: HCT-15 colon 76.6% | HT29 colon 97.4% | SNB-75 CNS 87.7% | SNB-19 CNS 71.2% | U251 CNS 72.1% | PC-3 prostate 71% | SK-MEL-5 melanoma 21.2% | UACC-62 melanoma 66.6% | SK-MEL-28 melanoma 93.3% | SK-MEL-2 melanoma 92.3% | SN12C renal 89.5% | UO-31 renal 76% | TK-10 renal 92.5% | ACHN renal 78.4% | CAKI-1 renal 73.8% | A498 renal 83.7% | CCRF-CEM leukemia 33.8% | MOLT-4 leukemia 28.7%
active: LOX IMVI melanoma -79.5%

COc1cccc(C(=O)Nc2cccc(C#Cc3cccc4[nH]nc(N)c34)c2)c1
active: SNB-75 CNS 3.74%
inactive: HCT-15 colon 28.9% | HT29 colon 37.5% | SNB-19 CNS 98.5% | U251 CNS 68% | PC-3 prostate 32.7% | UACC-62 melanoma 57.6% | LOX IMVI melanoma 37% | SK-MEL-28 melanoma 67.7% | EKVX NSCLC 80.9% | SN12C renal 71.6% | UO-31 renal 56.4% | TK-10 renal 96.5% | ACHN renal 51% | CAKI-1 renal 52.4% | CCRF-CEM leukemia 28.5%

N#Cc1c(Nc2ccccc2)nn2c(-c3ccc([N+](=O)[O-])cc3)ccnc12
inactive: HCT-15 colon 99.3% | HT29 colon 103% | SNB-75 CNS 102% | SNB-19 CNS 100% | U251 CNS 99.8% | PC-3 prostate 103% | SK-MEL-5 melanoma 88.6% | UACC-62 melanoma 93.3% | LOX IMVI melanoma 93.7% | SN12C renal 104% | UO-31 renal 84% | TK-10 renal 98% | ACHN renal 102% | CAKI-1 renal 91.9% | CCRF-CEM leukemia 104% | MOLT-4 leukemia 105%

Nc1nc(Nc2ccccc2SSc2ccccc2Nc2nc(N)nc(-c3cccc(Br)c3)n2)nc(-c2cccc(Br)c2)n1
inactive: HCT-15 colon 50.8% | HT29 colon 108% | SNB-75 CNS 53.9% | SNB-19 CNS 25.4% | PC-3 prostate 34.7% | SK-MEL-5 melanoma 91.2% | UACC-62 melanoma 88.3% | SK-MEL-2 melanoma 109% | EKVX NSCLC 42.8% | SN12C renal 63.7% | TK-10 renal 104% | ACHN renal 50.1% | CAKI-1 renal 21.6% | A498 renal 72% | MOLT-4 leukemia 52%
active: U251 CNS -43.9% | LOX IMVI melanoma -62.1% | UO-31 renal -7.87%

CNC(=O)c1cc(Oc2ccc3nc(NC(=O)c4cccc(OC(F)(F)F)c4)sc3c2)ccn1
inactive: HCT-15 colon 81.7% | HT29 colon 86% | SNB-75 CNS 45.5% | SNB-19 CNS 81.3% | U251 CNS 84.3% | PC-3 prostate 73% | UACC-62 melanoma 78.4% | LOX IMVI melanoma 85.2% | SK-MEL-28 melanoma 85.3% | EKVX NSCLC 79.6% | SN12C renal 78.7% | UO-31 renal 95.7% | TK-10 renal 101% | ACHN renal 75.2% | CAKI-1 renal 73.9% | CCRF-CEM leukemia 71.2% | MOLT-4 leukemia 73.3%

Nc1nc(Nc2ccccc2SSc2ccccc2Nc2nc(N)nc(-c3ccc4ccccc4c3)n2)nc(-c2ccc3ccccc3c2)n1
active: LOX IMVI melanoma -70.7% | UO-31 renal -19.1%
inactive: HCT-15 colon 66.9% | HT29 colon 102% | SNB-75 CNS 45.9% | SNB-19 CNS 92.9% | U251 CNS 45.7% | PC-3 prostate 45.5% | SK-MEL-5 melanoma 92.3% | UACC-62 melanoma 85% | SK-MEL-2 melanoma 99.4% | EKVX NSCLC 44.7% | SN12C renal 70% | TK-10 renal 117% | CAKI-1 renal 35% | A498 renal 94% | MOLT-4 leukemia 62.5%

Cc1cc(C)cc(C(=O)Nc2cccc(C#Cc3cccc4[nH]nc(N)c34)c2)c1
inactive: HCT-15 colon 33.8% | HT29 colon 41.7% | SNB-75 CNS 40.3% | SNB-19 CNS 99.5% | U251 CNS 72.2% | PC-3 prostate 33.6% | UACC-62 melanoma 60.5% | LOX IMVI melanoma 43.2% | SK-MEL-28 melanoma 72% | EKVX NSCLC 89.3% | SN12C renal 71.5% | UO-31 renal 62.2% | TK-10 renal 92.9% | ACHN renal 56.2% | CAKI-1 renal 55.3% | CCRF-CEM leukemia 30.5% | MOLT-4 leukemia 27%

Cn1ccnc1C(=O)/C=C/c1ccc(CNC(=O)c2c(F)c(F)c(F)c(F)c2F)cc1
active: LOX IMVI melanoma -66.4%
inactive: HCT-15 colon 11.8% | HT29 colon 14.7% | SNB-75 CNS 96.3% | SNB-19 CNS 42.2% | U251 CNS 45.6% | PC-3 prostate 35.2% | SK-MEL-5 melanoma 75.7% | UACC-62 melanoma 54.9% | SK-MEL-2 melanoma 99.4% | EKVX NSCLC 93.2% | SN12C renal 44.5% | UO-31 renal 79.7% | TK-10 renal 79.2% | ACHN renal 47.9% | CAKI-1 renal 76% | A498 renal 83.3% | MOLT-4 leukemia 23%
